# Reference: the supplement of paper PMC8728848
# About 410 targets per protein were measured; listed, in parts, are those with the strongest signals and a random draw of the rest.
# Experiments:
# Assay in all cases: glycan array binding signal (z-score within array); higher = stronger binding
# Details in all cases: glycan notation: IUPAC condensed, linker removed
# [1] = target: Gal3S(b1-3)GalNAc
# Summary of the method: (§1)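 The Consortium for Functional Glycomics database supplied 3228 glycan arrays, of which those lacking an available protein sequence were dropped. The binding signal, a within-array Z-score, was averaged across arrays of the same protein sequence and across linkers. Negative scores can be read as non-binding.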
# [2] = target: Gal3S(b1-4)GlcNAc6S
# Summary of the method: as §1
# [3] = target: Gal6S(b1-4)Glc
# Summary of the method: as §1
# [4] = target: GalNAc(a1-3)GalNAc(b1-3)Gal(a1-4)Gal(b1-4)GlcNAc
# Summary of the method: as §1
# [5] = target: GlcA3S(b1-3)Gal(b1-4)GlcNAc(b1-2)Man
# Summary of the method: as §1
# [6] = target: GlcA3S(b1-3)Gal(b1-4)GlcNAc(b1-3)Gal(b1-4)Glc
# Summary of the method: as §1
# [7] = target: GlcNAc(a1-4)Gal(b1-4)GalNAc
# Summary of the method: as §1
# [8] = target: GlcNAc(b1-2)Man(a1-3)[GlcNAc(b1-4)][GlcNAc(b1-2)Man(a1-6)]Man(b1-4)GlcNAc(b1-4)GlcNAc
# Summary of the method: as §1
# [9] = target: GlcNAc(b1-2)Man(a1-3)[GlcNAc(b1-4)][GlcNAc(b1-2)Man(a1-6)]Man(b1-4)GlcNAc(b1-4)[Fuc(a1-6)]GlcNAc
# Summary of the method: as §1
# [10] = target: GlcNAc(b1-2)[GlcNAc(b1-4)]Man(a1-3)[GlcNAc(b1-4)][GlcNAc(b1-2)Man(a1-6)]Man(b1-4)GlcNAc(b1-4)GlcNAc
# Summary of the method: as §1
# [11] = target: GlcNAc(b1-3)Gal(b1-4)GlcNAc(b1-6)[Gal(b1-3)]GalNAc
# Summary of the method: as §1
# [12] = target: Man(a1-3)[Man(a1-6)]Man(a1-6)[Man(a1-3)]Man(b1-4)GlcNAc(b1-4)GlcNAc
# Summary of the method: as §1
# [13] = target: Neu5Ac(a2-3)Gal
# Summary of the method: as §1
# [14] = target: Neu5Ac(a2-3)Gal(b1-3)GalNAc(b1-3)Gal(a1-4)Gal(b1-4)Glc
# Summary of the method: as §1
# [15] = target: Neu5Ac(a2-3)Gal(b1-4)GlcNAc(b1-2)Man(a1-3)[GlcNAc(b1-2)Man(b1-4)GlcNAc(b1-2)Man(a1-6)]Man(b1-4)GlcNAc(b1-4)GlcNAc
# Summary of the method: as §1
# [16] = target: Neu5Ac(a2-3)Gal(b1-4)GlcNAc(b1-2)Man(a1-3)[Neu5Ac(a2-3)Gal(b1-4)GlcNAc(b1-2)Man(a1-6)]Man(b1-4)GlcNAc(b1-4)[Fuc(a1-6)]GlcNAc
# Summary of the method: as §1
# [17] = target: Neu5Ac(a2-3)Gal(b1-4)GlcNAc(b1-2)[Neu5Ac(a2-3)Gal(b1-4)GlcNAc(b1-4)]Man(a1-3)[GlcNAc(b1-4)][Neu5Ac(a2-3)Gal(b1-4)GlcNAc(b1-2)[Neu5Ac(a2-3)Gal(b1-4)GlcNAc(b1-6)]Man(a1-6)]Man(b1-4)GlcNAc(b1-4)GlcNAc
# Summary of the method: as §1
# [18] = target: Neu5Ac(a2-3)Gal(b1-4)GlcNAc(b1-2)[Neu5Ac(a2-3)Gal(b1-4)GlcNAc(b1-4)]Man(a1-3)[GlcNAc(b1-4)][Neu5Ac(a2-3)Gal(b1-4)GlcNAc(b1-4)Man(a1-6)]Man(b1-4)GlcNAc(b1-4)GlcNAc
# Summary of the method: as §1
# [19] = target: Neu5Ac(a2-3)Gal(b1-4)GlcNAc(b1-3)Gal(b1-4)GlcNAc(b1-3)Gal(b1-4)GlcNAc(b1-2)Man(a1-3)[Neu5Ac(a2-3)Gal(b1-4)GlcNAc(b1-3)Gal(b1-4)GlcNAc(b1-3)Gal(b1-4)GlcNAc(b1-2)Man(a1-6)]GalNAc
# Summary of the method: as §1
# [20] = target: Neu5Ac(a2-3)Gal(b1-4)GlcNAc(b1-3)Gal(b1-4)GlcNAc(b1-3)GalNAc
# Summary of the method: as §1
# [21] = target: Neu5Ac(a2-6)Gal(b1-4)GlcNAc(b1-2)Man(a1-3)[Neu5Ac(a2-6)Gal(b1-4)GlcNAc(b1-2)Man(a1-6)]Man(b1-4)GlcNAc(b1-4)GlcNAc
# Summary of the method: as §1
# [22] = target: Neu5Ac(a2-6)Gal(b1-4)GlcNAc(b1-2)Man(a1-3)[Neu5Ac(a2-6)Gal(b1-4)GlcNAc(b1-2)Man(a1-6)]Man(b1-4)GlcNAc(b1-4)[Fuc(a1-6)]GlcNAc
# Summary of the method: as §1
# [23] = target: Neu5Ac(a2-6)Gal(b1-4)GlcNAc(b1-2)Man(a1-6)[Man(a1-3)]Man(b1-4)GlcNAc(b1-4)GlcNAc
# Summary of the method: as §1
# [24] = target: Neu5Ac(a2-6)Gal(b1-4)GlcNAc(b1-3)Gal(b1-4)GlcNAc(b1-3)[Neu5Ac(a2-6)Gal(b1-4)GlcNAc(b1-3)Gal(b1-4)GlcNAc(b1-6)]GalNAc
# Summary of the method: as §1
# [25] = target: Neu5Ac(a2-6)GalNAc
# Summary of the method: as §1
# [26] = target: Neu5Ac(a2-8)Neu5Ac
# Summary of the method: as §1
# [27] = target: Neu5Ac(a2-8)Neu5Ac(a2-3)Gal(b1-3)GalNAc(b1-4)[Neu5Ac(a2-8)Neu5Ac(a2-3)]Gal(b1-4)Glc
# Summary of the method: as §1
# [28] = target: Neu5Ac(a2-8)Neu5Ac(a2-8)Neu5Ac(a2-8)Neu5Ac(a2-3)[GalNAc(b1-4)]Gal(b1-4)Glc
# Summary of the method: as §1
# [29] = target: Neu5Ac9Ac(a2-3)Gal(b1-3)GlcNAc
# Summary of the method: as §1
# [30] = target: Neu5Gc(a2-8)Neu5Gc(a2-3)Gal(b1-4)GlcNAc(b1-3)Gal(b1-4)GlcNAc
# Summary of the method: as §1
binder,measurement,setting,value
"AAL (Agrocybe aegerita), Q6WY08 (protein) MQGVNIYNISAGTSVDLAAPVTTGDIVTFFSSALNLNAGAGNPNNTTLNLFAENGAYLLHIAFRLQENVIIFNSRQPDGPWLVEQRVSDVANQFAGIDGKAMVTVFDHGDKYQVVINEKTVIQYTKQISGLTLSLSYNATEETSIFSTVVEAVTYTGLALEHHHHHH",glycan array binding signal (z-score),[1],9.4
same,glycan array binding signal (z-score),[2],3.66
same,glycan array binding signal (z-score),[3],-0.141
same,glycan array binding signal (z-score),[4],-0.137
same,glycan array binding signal (z-score),[5],6.26
same,glycan array binding signal (z-score),[6],10.9
same,glycan array binding signal (z-score),[7],-0.152
same,glycan array binding signal (z-score),[8],-0.151
same,glycan array binding signal (z-score),[9],-0.151
same,glycan array binding signal (z-score),[10],-0.14
same,glycan array binding signal (z-score),[11],-0.134
same,glycan array binding signal (z-score),[12],-0.118
same,glycan array binding signal (z-score),[13],-0.138
same,glycan array binding signal (z-score),[14],1.72
same,glycan array binding signal (z-score),[15],5.88
same,glycan array binding signal (z-score),[16],3.85
same,glycan array binding signal (z-score),[17],2.98
same,glycan array binding signal (z-score),[18],5.72
same,glycan array binding signal (z-score),[19],-0.107
same,glycan array binding signal (z-score),[20],-0.106
same,glycan array binding signal (z-score),[21],-0.134
same,glycan array binding signal (z-score),[22],-0.131
same,glycan array binding signal (z-score),[23],-0.148
same,glycan array binding signal (z-score),[24],-0.138
same,glycan array binding signal (z-score),[25],-0.164
same,glycan array binding signal (z-score),[26],-0.146
same,glycan array binding signal (z-score),[27],-0.138
same,glycan array binding signal (z-score),[28],-0.132
same,glycan array binding signal (z-score),[29],-0.156
same,glycan array binding signal (z-score),[30],2.45
